Consider 8 molecules from PubChem BioAssay (Tox21).

Assay [1] is described as follows: qHTS assay to identify small molecule agonists of the estrogen receptor alpha (ER-alpha) signaling pathway in the presence of an antagonist - cell viability counter screen (AID 1259386).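 Also: series mostly up to about 92 µM; cells exposed to compounds for 22 h at 37 °C before the viability read; nearly all actives have a fitted effect of over 30% in size.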 A digest of the protocol: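 In this counter screen, compound effects on VM7Luc4E2 viability were tested in the presence of the antagonist ICI-182,780 at 10.0nM final. Compounds were dosed at 15 concentrations, exposure lasted 22hr, and the CellTiter-Fluor signal was read.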
On the technique in general: In qHTS, concentration-response curves come from the screen itself.

For assay [2], the target named is Progesterone receptor (Homo sapiens) (UniProt P06401). The assay is described as follows: qHTS assay to identify small molecule agonists of the progesterone receptor (PR) signaling pathway (AID 1346784; calls by dose curve; also: nearly all actives have a fitted effect of over 30% in size). The gist of the method:
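Beta-lactamase reporter read-out: after 16 hr compound treatment at 37C and a further 2 hr at room temperature with LiveBLAzer B/G FRET substrate, fluorescence was measured in PR-UAS-bla HEK 293T cells grown in 2% charcoal-stripped serum.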

Assay [3] has the same target. The assay can be described thus: qHTS assay to identify small molecule antagonists of the progesterone receptor (PR) signaling pathway (AID 1346795; active = well fitted inhibition curve with a large enough effect in the signal ratio in the repeat runs, not every such curve was filed as active; the % refers to the signal ratio). The gist of the method: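 Read-out is fluorescence from the LiveBLAzer B/G FRET substrate, cleaved by a UAS-controlled beta-lactamase in PR-UAS-bla HEK293T cells after 16 hr exposure to compound plus 1 nM promegestone (final), followed by 2 hr at room temperature.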

The nature of assay [4]: qHTS assay to identify small molecule antagonists of the progesterone receptor (PR) signaling pathway - cell viability counter screen (AID 1346798).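 Also: HEK293T PR-UAS-bla cells stimulated with the agonist R5020; series mostly up to about 92 µM; nearly all actives have a fitted effect of over 50% in size.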 A digest of the protocol:
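HEK293T PR-UAS-bla, 2% charcoal-stripped FBS; 4 hr pre-plate; cpd + R5020, 16 h 37C; LiveBLAzer read first; then CellTiter-Glo 30 min RT, luminescence.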

A short description of assay [5]: qHTS assay to identify small molecule agonists of the progesterone receptor (PR) signaling pathway - cell viability counter screen (AID 1346799; calls by dose curve; also: nearly all actives have a fitted effect of over 45% in size). A digest of the protocol:
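Luminescence from CellTiter-Glo, added after the beta-lactamase FRET read in the same wells, gave cytotoxicity in PR-UAS-bla HEK293T cells treated with compounds for 16 hr at 37C.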

A short description of assay [6]: qHTS assay to identify small molecule antagonists of the TGF-beta/Smad signaling pathway - cell viability counter screen (AID 1346824). Also: nearly all actives have a fitted effect of over 50% in size. A digest of the protocol: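 Cytotoxicity counter-screen run in the same wells as the beta-lactamase Smad reporter read: CellTiter-Glo luminescence after 30 min at room temperature. HEK 293T SBE-bla cells had 5 hr compound exposure at 37 C with TGF-beta1 (0.25 ng/mL stock).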

Assay [7] is described as follows: qHTS assay to identify small molecule agonists of the TGF-beta/Smad signaling pathway - cell viability counter screen (AID 1346829). Also: top concentration of the series differs between compounds; nearly all actives have a fitted effect of over 45% in size. The gist of the method: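 Here the cytotoxicity of library compounds is measured in SBE-bla HEK 293T cells treated for 5 hr, using CellTiter-Glo added to wells already read for the beta-lactamase reporter.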
Assay [8] can be described thus: qHTS assay to identify small molecule agonists of the TGF-beta/Smad signaling pathway (AID 1346859; active = well fitted activation curve with a large enough effect in the signal ratio in the repeat runs, not every such curve was filed as active; the % refers to the signal ratio; also: series mostly up to about 77 µM). A digest of the protocol:
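SBE-bla HEK 293T, 4,000 cells/well, plated o/n; cpd in DMSO, 5 hr, 37 C/5% CO2; B/G FRET substrate 2 hr RT; ex 405, em 460/530 nm.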

Assay [9] can be described thus: Human pregnane X receptor (PXR) small molecule agonists, qHTS cell viability counter screen (AID 1346977). Also: nearly all actives have a fitted effect of over 50% in size. A digest of the protocol: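 PXR-Luc HepG2, 2,000 cells/well, 5% charcoal-stripped FBS; 5hr settle; cpd 24hr, 37C/5% CO2; CellTiter-Fluor at 23hr, read 1hr later (fluorescence).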
A short description of assay [10]: Caspase-3/7 induction in CHO-K1 cells by small molecules, qHTS cell viability counter screen (AID 1346979). Also: nearly all actives have a fitted effect of over 35% in size. A digest of the protocol:
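Cells (CHO-K1, wild type) are plated at 1,500 per well and incubated 5hr. Test compounds in DMSO are then pinned in, followed by 16hr at 37C and 5% CO2. Viability is read by CellTiter-Fluor fluorescence after 1hr.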

Assay [11] in a line: Caspase-3/7 induction in CHO-K1 cells by small molecules, qHTS assay (AID 1346980). Also: nearly all actives have a fitted effect of over 15% in size. The gist of the method: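 Luminescent Caspase-Glo 3/7 read (30min, room temperature) quantified apoptosis induction. Cells were wild-type CHO-K1, treated with compound for 17hr at 37 C and 5% CO2.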
Assay [12] is described as follows: Caspase-3/7 induction in HepG2 cells by small molecules, qHTS cell viability counter screen (AID 1346981). Also: series mostly up to about 92 µM; nearly all actives have a fitted effect of over 30% in size. A digest of the protocol:
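In this quantitative HTS counter screen, compounds delivered in DMSO were left on unmodified HepG2 cells for 16 hr at 37 C. Viability was then determined fluorometrically with CellTiter-Fluor, in parallel with caspase-3/7 induction in the same wells.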

The target in assay [13] is Nuclear receptor subfamily 1 group I member 2 (Homo sapiens) (UniProt O75469). The assay can be described thus: Human pregnane X receptor (PXR) small molecule agonists, qHTS assay (AID 1346982). Also: nearly all actives have a fitted effect of over 35% in size. A digest of the protocol:
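Reporter HepG2 cells expressing PXR-Luc are cultured in charcoal-stripped FBS (5%), treated with compounds for 24 hr at 37 C, and assayed by ONE-Glo luminescence after 30 min at room temperature.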

In assay [14] the target is Cytochrome P450 2D6 (Homo sapiens) (UniProt P10635). The assay is described as follows: Cytochrome P450 Family 2 Subfamily D Member 6 (CYP2D6) small molecule antagonists: luciferase reporter qHTS assay (AID 1671196). Also: nearly all actives have a fitted effect of over 50% in size. Also: potency is read from the fitted curve at half-maximal effect. The gist of the method: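 Test chemicals meet CYP2D6 plus proluciferin substrate (10 min, RT); NADPH regenerating solution then drives turnover for 1 h. Detection reagent halts the reaction; luminescence measured after 20 min.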
Cytochrome P450 2D6 (Homo sapiens), sequence (P10635 whole entry, looked up): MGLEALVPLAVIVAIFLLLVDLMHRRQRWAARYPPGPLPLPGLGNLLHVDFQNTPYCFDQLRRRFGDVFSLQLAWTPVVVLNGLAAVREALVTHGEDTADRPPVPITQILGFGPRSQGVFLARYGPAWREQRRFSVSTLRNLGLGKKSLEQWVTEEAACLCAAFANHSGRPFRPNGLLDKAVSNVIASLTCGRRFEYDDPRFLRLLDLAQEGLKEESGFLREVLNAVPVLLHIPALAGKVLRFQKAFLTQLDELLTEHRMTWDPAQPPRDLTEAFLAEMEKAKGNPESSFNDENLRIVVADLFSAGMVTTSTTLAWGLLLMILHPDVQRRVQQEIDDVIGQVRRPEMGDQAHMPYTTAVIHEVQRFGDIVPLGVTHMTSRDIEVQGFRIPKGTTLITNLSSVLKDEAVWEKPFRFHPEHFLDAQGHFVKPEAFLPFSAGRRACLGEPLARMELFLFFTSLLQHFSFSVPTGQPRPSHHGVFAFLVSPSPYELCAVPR
For orientation: A reporter such as luciferase makes a cellular process visible.

In assay [15] the target is Thyrotropin-releasing hormone receptor (Homo sapiens) (UniProt P34981). The assay is described as follows: qHTS assay to identify small molecule antagonists of the thyrotropin-releasing hormone receptor (TRHR) signaling pathway (AID 1346877; active = well fitted inhibition curve with a large enough effect in the repeat runs, not every such curve was filed as active; also: series mostly up to about 51 µM). A digest of the protocol:
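Kinetic fluorescence (3 min, 1 s resolution) following stimulation with TRH at 1 nM final; HEK293 cells bearing human TRHR; 5 min compound preincubation at RT; concentration-response over 15 points, triplicates.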

The target is the same in assay [16]. The assay can be described thus: qHTS assay to identify small molecule agonists of the thyrotropin-releasing hormone receptor (TRHR) signaling pathway (AID 1346891; calls by dose curve; also: series mostly up to about 58 µM). A digest of the protocol:
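Intracellular calcium rise, read as fluorescence every second for 3 min, served as the agonist signal in dye-loaded HEK293 cells expressing TRHR; each compound ran at 15 concentrations in triplicate.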

Assay [17] is described as follows: Caspase-3/7 induction in HepG2 cells by small molecules, qHTS assay (AID 1346978). Also: nearly all actives have a fitted effect of over 15% in size. The gist of the method:
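Caspase-3/7 induction was measured by Caspase-Glo 3/7 luminescence (30 min, room temperature) after a 17 hr compound exposure of wild-type HepG2 cells seeded at 2,000 per well and pre-incubated 5 hr.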

Assay [18] addresses Nuclear receptor subfamily 1 group I member 2 (Rattus norvegicus) (UniProt Q9R1A7). The assay can be described thus: Rat pregnane X receptor (rPXR) activation by small molecules, qHTS assay (AID 1346983). Also: nearly all actives have a fitted effect of over 20% in size. The note with it: rPXR luciferase reporter cells, One-Glo luminescence, 24 h; max activation: stronger effect = higher value. The gist of the method:
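Luminescent readout (One-Glo luciferase, 30 min room temperature) followed 24 hr compound treatment at 37 C of rPXR cells plated 2,000 per well and preincubated 5hr; qHTS format with compounds delivered in DMSO.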

For assay [19], the target named is Nuclear receptor subfamily 1 group I member 2 (Homo sapiens) (UniProt O75469). The assay can be described thus: CYP3A4 induction through human pregnane X receptor (PXR) by small molecules, qHTS assay (AID 1346984). Also: nearly all actives have a fitted effect of over 40% in size. The gist of the method:
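Induction measured in HepG2-based DPX-2 cells co-expressing human PXR and a CYP3A4 promoter-driven luciferase. After a 24-hour compound exposure, cells received CYP3A4 luciferin substrate at 3uM final for 3 hours, and light output was then recorded.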

Assay [20] shares this target. The assay is described as follows: Human pregnane X receptor (PXR) activation by small molecules, qHTS assay (AID 1346985). Also: nearly all actives have a fitted effect of over 40% in size. A digest of the protocol: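 DPX-2 cells (HepG2 co-transfected with a PXR response element and a CYP3A4-promoter luciferase construct) were seeded at 2,000 per well, rested 5 hr at 37C, then exposed to DMSO-dissolved compounds for 24 hr. Activation was read as luciferase luminescence.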

Molecules are shown by their SMILES. A number with no mark means an inactive call. Records with an inconclusive call do not appear. The source made the active and inactive calls. Unless noted, calls follow the shape of the dose curve; as a rule, active = well fitted curve in the direction sought with a large enough effect in the repeat runs; inconclusive = weak or mixed curves; inactive = no such curve, though single readings can be large; an effect the other way counts as inactive or inconclusive.
% is scaled to controls: 0 for no effect and ±100 for the full control effect.

Thyrotropin-releasing hormone receptor (Homo sapiens), sequence (P34981 whole entry, looked up): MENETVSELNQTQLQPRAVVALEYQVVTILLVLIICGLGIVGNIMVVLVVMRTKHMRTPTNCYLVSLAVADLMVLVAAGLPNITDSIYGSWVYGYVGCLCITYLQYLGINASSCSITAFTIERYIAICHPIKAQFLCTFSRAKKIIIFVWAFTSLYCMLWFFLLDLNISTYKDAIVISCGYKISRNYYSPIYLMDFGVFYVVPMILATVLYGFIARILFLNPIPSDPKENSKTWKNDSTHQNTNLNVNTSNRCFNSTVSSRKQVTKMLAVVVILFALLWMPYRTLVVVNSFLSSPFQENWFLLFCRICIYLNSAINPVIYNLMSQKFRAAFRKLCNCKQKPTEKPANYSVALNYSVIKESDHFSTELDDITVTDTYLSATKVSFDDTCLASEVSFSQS
Progesterone receptor (Homo sapiens), sequence (P06401 whole entry, looked up): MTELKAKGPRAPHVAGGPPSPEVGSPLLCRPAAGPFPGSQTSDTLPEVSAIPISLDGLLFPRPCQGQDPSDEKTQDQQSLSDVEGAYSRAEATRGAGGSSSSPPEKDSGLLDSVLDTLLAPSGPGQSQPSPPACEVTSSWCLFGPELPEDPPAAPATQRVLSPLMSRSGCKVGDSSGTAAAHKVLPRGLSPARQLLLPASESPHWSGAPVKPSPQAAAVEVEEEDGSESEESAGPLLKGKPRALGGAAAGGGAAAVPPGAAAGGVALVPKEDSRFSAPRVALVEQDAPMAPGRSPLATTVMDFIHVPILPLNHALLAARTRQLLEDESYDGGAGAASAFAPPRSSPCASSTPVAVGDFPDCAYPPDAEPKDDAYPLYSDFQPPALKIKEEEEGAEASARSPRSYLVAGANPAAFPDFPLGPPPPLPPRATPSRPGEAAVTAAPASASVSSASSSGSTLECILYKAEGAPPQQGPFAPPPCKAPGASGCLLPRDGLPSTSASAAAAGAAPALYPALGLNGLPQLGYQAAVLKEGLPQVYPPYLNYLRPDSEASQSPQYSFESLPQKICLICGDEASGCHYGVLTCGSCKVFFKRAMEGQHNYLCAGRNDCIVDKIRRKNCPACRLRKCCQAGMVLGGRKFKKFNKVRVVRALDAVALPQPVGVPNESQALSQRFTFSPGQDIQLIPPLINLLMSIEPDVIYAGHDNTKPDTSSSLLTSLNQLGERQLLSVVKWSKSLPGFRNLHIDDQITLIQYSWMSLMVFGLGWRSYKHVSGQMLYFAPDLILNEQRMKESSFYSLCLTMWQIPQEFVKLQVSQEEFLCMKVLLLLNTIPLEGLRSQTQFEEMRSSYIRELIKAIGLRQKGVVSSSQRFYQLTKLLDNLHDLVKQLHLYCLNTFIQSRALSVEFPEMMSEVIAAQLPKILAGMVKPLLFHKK
Nuclear receptor subfamily 1 group I member 2 (Homo sapiens), sequence (O75469 whole entry, looked up): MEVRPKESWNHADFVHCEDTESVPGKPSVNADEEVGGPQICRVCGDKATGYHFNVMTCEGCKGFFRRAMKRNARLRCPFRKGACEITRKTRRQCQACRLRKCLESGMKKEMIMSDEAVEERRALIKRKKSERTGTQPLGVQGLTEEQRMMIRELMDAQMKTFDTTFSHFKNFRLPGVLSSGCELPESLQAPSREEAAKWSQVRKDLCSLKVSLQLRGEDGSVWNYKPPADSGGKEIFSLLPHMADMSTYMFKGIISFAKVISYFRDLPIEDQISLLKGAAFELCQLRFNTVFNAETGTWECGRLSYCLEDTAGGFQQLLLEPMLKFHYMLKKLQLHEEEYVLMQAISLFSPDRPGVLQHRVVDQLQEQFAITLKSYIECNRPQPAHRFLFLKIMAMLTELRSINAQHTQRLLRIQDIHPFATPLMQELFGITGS
Nuclear receptor subfamily 1 group I member 2 (Rattus norvegicus), sequence (Q9R1A7 whole entry, looked up): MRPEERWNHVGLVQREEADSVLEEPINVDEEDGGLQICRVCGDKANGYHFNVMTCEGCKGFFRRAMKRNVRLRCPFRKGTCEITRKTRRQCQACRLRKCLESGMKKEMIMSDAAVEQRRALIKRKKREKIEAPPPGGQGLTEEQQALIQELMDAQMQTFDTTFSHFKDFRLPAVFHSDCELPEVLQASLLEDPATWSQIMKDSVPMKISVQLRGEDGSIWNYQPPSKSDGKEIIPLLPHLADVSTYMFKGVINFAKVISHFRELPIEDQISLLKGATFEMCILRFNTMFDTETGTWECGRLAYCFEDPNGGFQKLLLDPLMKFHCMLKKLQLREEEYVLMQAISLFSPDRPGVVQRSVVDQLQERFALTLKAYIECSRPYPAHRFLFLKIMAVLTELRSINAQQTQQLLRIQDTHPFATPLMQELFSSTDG

Take `CC1=CC=C(C(C)C)CC1`: the Potency entry in [1], in assay [2], in assay [3], in assay [4], in [5] and in assay [6] was “inactive” each time. Besides, the Potency result in [8], in assay [9], in assay [10], in [11], in [12] and in assay [13] was “inactive” throughout. For the same molecule, the Potency entry in [14] is “inactive”. For the same molecule, in assay [7], the molecule was classed as inactive.
Consider `CCCCCCCCCOS(=O)(=O)O`, for which the Potency result in assay [1], in [2], in assay [3], in assay [5], in [6] and in assay [8] was “inactive” each time. Further, the Potency entry in [16], in assay [9], in [17], in assay [10], in assay [11] and in assay [12] was “inactive” each time. Further, the Potency entry in assay [13] and in assay [14] was “inactive” throughout. The molecule was classed as inactive in [7] and in [15].
Take `COCCCN1CCC(NC(=O)c2cc(Cl)c(N)c3c2OCC3)CC1`: the Potency entry in assay [1], in [2], in [3], in assay [4], in assay [5] and in [6] was “inactive” in each case. Besides, the Potency entry in assay [8], in [9], in [10], in [11] and in [12] was “inactive” in each case. Besides, the result in [7] was inactive. Besides, the Potency in [14] was 3.89 µM (active).
Regarding `CCCCCCCCCCCc1ccccc1`, the Potency entry in assay [1], in assay [2], in assay [3], in assay [5], in [6] and in assay [8] was “inactive” throughout. Besides, the Potency entry in assay [16], in assay [9], in [17], in assay [10], in assay [11] and in [12] was “inactive” throughout. The Potency result in assay [13] and in [14] was “inactive” throughout. Also, the result in assay [7] and in assay [15] was inactive.
Turning to `C/C=C/C=C/CO`, the Potency result in assay [1], in [2], in assay [3], in assay [4], in assay [5] and in assay [6] was “inactive” in each case. The Potency entry in [8], in assay [9], in assay [17], in [10], in assay [11] and in assay [12] was “inactive” throughout. Further, the Potency entry in [13] and in [14] was “inactive” each time. Also, the result in [7] was inactive.
For `NCC(=O)CCC(=O)O`, the Potency result in [1], in assay [2], in assay [3], in assay [5], in assay [6] and in assay [8] was “inactive” in each case. Also, the Potency entry in assay [9], in [11], in assay [12], in assay [13], in [19] and in assay [20] was “inactive” in each case. The Potency result in assay [14] was “inactive”. Also, in assay [7], the molecule was classed as inactive. The max activation in assay [18] was -1.79%.
As to `CCCCCCCCO[C@@H]1O[C@H](CO)[C@@H](O)[C@H](O)[C@H]1O`, the Potency entry in [1], in [2], in assay [3], in assay [4], in assay [5] and in [6] was “inactive” in each case. For the same molecule, the Potency result in assay [8], in assay [16], in assay [9], in assay [10], in assay [11] and in [12] was “inactive” in each case. The Potency result in [14] is “inactive”. Further, the molecule was called inactive in assay [15].
For the molecule `O=C(O)C(S)C(S)C(=O)O` (stereo not given), the Potency entry in assay [1], in [2], in assay [3], in assay [4], in [5] and in assay [6] was “inactive” throughout. In addition, the Potency entry in assay [8], in assay [9], in assay [17], in assay [10], in [11] and in assay [12] was “inactive” throughout. In addition, the Potency result in assay [19], in assay [20] and in assay [14] was “inactive” in each case. Besides, the molecule was classed as inactive in [7]. The max activation in [18] was -9.28%.
